Reference: paper PMC4336329 (PLoS ONE, 2015)
The campaign covered roughly 310,000 compounds. About 14,000 (4.5%) showed an effect of 50% or more. The effect is printed as a negative number. The entries come from a sample that favours strong results as a whole.

The compounds below were run against human ether-à-go-go-related gene (hERG) potassium channel (human, UniProt Q12809) (assay: primary screen, population patch clamp on CHO cells stably expressing hERG; higher = less effect of the substance).
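Further: peak tail current of the secondary pulse compared with the same well before compound.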

human ether-à-go-go-related gene (hERG) potassium channel, sequence (Q12809 whole entry, looked up): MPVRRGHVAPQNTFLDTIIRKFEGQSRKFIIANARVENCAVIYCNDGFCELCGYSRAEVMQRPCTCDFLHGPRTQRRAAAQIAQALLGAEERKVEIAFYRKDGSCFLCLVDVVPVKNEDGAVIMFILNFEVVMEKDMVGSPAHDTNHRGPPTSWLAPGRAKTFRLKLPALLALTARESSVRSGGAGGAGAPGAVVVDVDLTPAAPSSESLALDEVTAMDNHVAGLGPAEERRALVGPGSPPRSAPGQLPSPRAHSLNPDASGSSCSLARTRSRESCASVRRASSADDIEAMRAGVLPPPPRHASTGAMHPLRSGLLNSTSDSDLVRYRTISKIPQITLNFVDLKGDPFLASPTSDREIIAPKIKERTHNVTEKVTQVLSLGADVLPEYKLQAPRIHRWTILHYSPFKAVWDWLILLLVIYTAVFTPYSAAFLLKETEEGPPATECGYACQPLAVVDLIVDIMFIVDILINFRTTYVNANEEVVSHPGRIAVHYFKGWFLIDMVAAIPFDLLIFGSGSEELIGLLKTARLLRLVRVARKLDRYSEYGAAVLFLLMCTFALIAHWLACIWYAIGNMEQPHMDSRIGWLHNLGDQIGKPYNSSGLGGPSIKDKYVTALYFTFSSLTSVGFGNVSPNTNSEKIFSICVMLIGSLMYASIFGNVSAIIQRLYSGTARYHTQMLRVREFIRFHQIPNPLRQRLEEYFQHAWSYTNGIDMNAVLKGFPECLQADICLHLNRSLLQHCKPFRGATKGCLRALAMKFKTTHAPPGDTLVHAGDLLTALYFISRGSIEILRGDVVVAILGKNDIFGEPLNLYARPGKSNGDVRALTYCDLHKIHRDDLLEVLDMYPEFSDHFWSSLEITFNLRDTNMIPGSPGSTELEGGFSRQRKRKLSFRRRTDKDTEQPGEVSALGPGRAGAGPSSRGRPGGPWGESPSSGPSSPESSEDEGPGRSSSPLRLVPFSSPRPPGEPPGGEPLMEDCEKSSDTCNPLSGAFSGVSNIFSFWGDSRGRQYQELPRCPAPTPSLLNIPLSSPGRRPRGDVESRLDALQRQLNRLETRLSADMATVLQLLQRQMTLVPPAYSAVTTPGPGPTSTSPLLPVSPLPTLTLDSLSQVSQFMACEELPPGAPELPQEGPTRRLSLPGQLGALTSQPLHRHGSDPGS

Row | SMILES | hERG current change (%, negative = inhibition) at 10uM
1 | COc1ccc(NC(=O)c2cn(-c3ccccc3)nc2SC)cc1 | -8.55%
2 | COc1cccc(N2CCN(CC(=O)NCc3ccccc3)CC2)c1 | -5.53%
3 | CC(=O)c1ccc(Nc2ncnc3c2oc2ccccc23)cc1 | 7.05%
4 | Cc1ccccc1OCc1n(CC(=O)OC2CC(C)CCC2C(C)C)c2ccccc2[n+]1C.[Cl-] (centres unmarked) | -72%
5 | Cc1cc(C(=O)Nc2ccc(C)c(S(=O)(=O)N3CCOCC3)c2)c(C)o1 | -6.59%
6 | O=C(NC(=S)NNC(=O)c1ccccc1O)c1cccc([N+](=O)[O-])c1 | 26.2%
7 | O=C(Nc1ccncc1)C1CCN(S(=O)(=O)c2ccc(Cl)c(C(F)(F)F)c2)CC1 | -69.9%
8 | COC(=O)C1=C(C(=O)OC)[C@@H]2N(C)c3ccc(OC)cc3[C@@]23C[C@@H](C(=O)OC)N(C(=O)CC(C)C)C3=N1 | -14.9%
9 | COc1ccc(Cl)cc1NC(=O)COC(=O)CCCC1=NS(=O)(=O)c2ccccc2N1 | 21.4%
10 | Clc1ccc(OCCN2CCOCC2)cc1 | 17%
11 | Cc1ccc(NC(=O)CCN2CCCCC2)cc1.Cl | -0.243%
12 | COc1ccc([C@H]2CC(=O)C=C(c3cc4ccccc4c4ccccc34)C2)cc1 | 13.6%
13 | CCN(CCCNC(=O)CC(C(=O)N1CCc2ccccc21)n1ccnc1)c1ccccc1 (centres unmarked) | -45.6%
14 | COc1ccc(-c2cc(=O)oc3cc(OCC(=O)NCCCn4ccnc4)ccc23)cc1 | -65.4%
15 | COc1ccc(OCC(O)CN2C(=O)c3ccccc3C2=O)cc1 (centres unmarked) | 8.41%
16 | C=CCN1C2CCCC1CC(NC(=O)Nc1cc(C)cc(C)c1)C2 (centres unmarked) | -51.8%
17 | NC(=O)c1ccccc1-c1nc(-c2ccccc2)no1 | -76.5%
18 | COc1ccc(NC(=O)CCNS(=O)(=O)c2ccc3c(c2)CCC(=O)N3)cc1 | -2.85%
19 | Cc1cccc(-c2nc(CN3CCCC(C(=O)NC4CCCC4)C3)c(C)o2)c1 (centres unmarked) | -76.3%
20 | CCn1cc(C(=O)NCC2CCCO2)c(=O)c2cc(S(=O)(=O)N3CCCCC3)ccc21 (centres unmarked) | -34%
21 | CC1S/C(=N/N=C/c2ccco2)N(Cc2ccc(F)cc2)C1=O (centres unmarked) | -11.3%
22 | COc1ccccc1C(=O)Nc1ccnn1C1CCN(CC2CC=CCC2)CC1 (centres unmarked) | -82.3%
23 | O=C(CSc1nnc(-c2ccccc2)o1)c1nnc(-c2ccccc2)o1 | 20.1%

Row | SMILES | hERG current change (%, negative = inhibition) at 10uM
24 | COCCNc1c(-c2ccc(OC)cc2)nc2ccc(Cl)cn12 | -39.5%
25 | Cn1c(=O)[nH]c(=O)c2c1nc(CN(Cc1ccccc1)Cc1ccccc1)n2CCN1CCOCC1 | -16.6%
26 | Cc1cc(Cl)ccc1NC(=S)N1CCN(Cc2ccc3c(c2)OCO3)CC1 | 4.84%
27 | COc1ccc(CN2CCN(C3CCC3)CC2CCO)c(F)c1 (centres unmarked) | 9.71%
28 | COc1ccc(C(=O)C2CCCN(Cc3cccc(C)n3)C2)c(OC)c1 (centres unmarked) | -76.2%
29 | O=C(/C=C/c1ccc2ccccc2n1)N1CCN(S(=O)(=O)c2ccc(F)cc2)CC1 | -52.4%
30 | COc1ccc(/C=C2\N=C(c3ccccc3)N(c3ccc(C(=O)O)cc3)C2=O)cc1OC | 6.76%
31 | CSc1ncc(CN2CCN(CCC(C)C)C(CCO)C2)cn1 (centres unmarked) | -1.45%
32 | CCOC(=O)c1ccc(NC(=O)NC2CC3CCC(C2)N3Cc2nnnn2Cc2ccco2)cc1 (centres unmarked) | -21.1%
33 | COc1ccc(C(c2nnnn2Cc2ccc(F)cc2)N2CCN(c3ccccc3)CC2)cc1 (centres unmarked) | -4.37%
34 | COc1ccc(CN2CCC(Oc3ccc(C(=O)N4CCCC4)cc3)CC2)c(F)c1 | -51.4%
35 | COc1ccc(OC)c(NS(=O)(=O)c2ccc(Br)s2)c1 | -12.4%
36 | CCN1CCN(Cc2cc(OC)c(OC)cc2[N+](=O)[O-])CC1 | 8.59%
37 | CC(=O)NS(=O)(=O)c1cccnc1Nc1ccc(Cl)c(Cl)c1 | 16.1%
38 | Nc1cccc(C(=O)Nc2ccco2)c1 | -2.33%
39 | CCOC(=O)c1cnc2ccccc2c1NCCO | -34.8%
40 | COc1ccc(C(C)=O)cc1CN1C(=O)C(C)N(c2ccc(C)cc2)C1=O (centres unmarked) | -25.4%
41 | Cc1ccc2[nH]c(CN3CCC(CO)(CC4CCCCO4)CC3)c(C)c2c1 (centres unmarked) | -43.7%
42 | CC1(C(=O)Nc2nnc(SCc3ccccc3)s2)Cc2ccccc2C(=O)O1 (centres unmarked) | -24.6%
43 | Cc1ccccc1OCCNC(=O)CSc1ccc(C(F)(F)F)cc1[N+](=O)[O-] | 10.6%
44 | O=C(CN1C2=NCCCN2c2ccccc21)c1cccs1 | -18.4%
45 | O=C(NNc1cccc(Cl)c1)c1cccnc1Oc1ccccc1 | -8.21%
46 | COCc1[nH]nc2c1C(C1C=CCCC1)C(C#N)=C(N)O2 (centres unmarked) | -8.37%

Row | SMILES | hERG current change (%, negative = inhibition) at 10uM
47 | O=C(COC(=O)c1cccc(S(=O)(=O)N2CCOCC2)c1)Nc1ncc(Cl)cc1Cl | -13.4%
48 | CC(CN1C(C)CCCC1C)OC(=O)c1ccccc1Cl (centres unmarked) | -26.8%
49 | O=C(O)c1ccc(N/N=C/C2=C(N3CCOCC3)C(=C\c3ccccc3)/CC2)cc1 | 7.96%
50 | CC(=O)N1CCN=C1SCc1cccc(Cl)c1 | -3.91%
51 | O=C(CNCc1cccnc1)Nc1cc(C(F)(F)F)ccc1N1CCOCC1.O=C(O)C(=O)O | -67%
52 | Cc1cc(Cl)cc(C)c1OCCOCCNCc1ccccc1.O=C(O)C(=O)O | -52.4%
53 | CC(=O)c1cccc(CN2CCCC(CCC(=O)NCc3ccc(F)c(F)c3)C2)c1 (centres unmarked) | -74.7%
54 | O=C(CS)Nc1ccc2ccccc2c1 | 20.8%
55 | COc1ccc(CNC(=S)Nc2ccccc2)cc1 | 7.34%
56 | CCOC(=O)CSc1nsc(SCC(=O)OCC)c1C#N | -55.7%
57 | c1cnc(SCCOc2cccc3ccccc23)nc1 | -8.05%
58 | CCC(C)N(C(=O)COc1ccccc1C(=O)NCc1ccccc1)C1CCS(=O)(=O)C1 (centres unmarked) | -39.2%
59 | O=C(O)c1cccc(S(=O)(=O)Nc2ccc3c(c2)OCO3)c1 | 23.4%
60 | O=C(COc1ccc(Br)cc1Cl)NNC(=O)c1ccccc1 | 2.57%
61 | CCOC(=O)c1c(C)n(CC(O)CN(C)C)c2cc(Br)c(OC)cc12.Cl (centres unmarked) | -51.5%
62 | Cc1c(C)n(CC(O)CNc2ccccc2)c2ccccc12.O=C(O)C(=O)O (centres unmarked) | 23.1%
63 | CCCc1nnc(NC(=O)c2cc(OC)cc(OC)c2)s1 | -4.25%
64 | CC(C)n1c(CN2CCN(Cc3ccccc3)CC2)nc2ccccc21 | -14.4%
65 | O=C(O)C(CCCCN1C(=O)C2C3C=CC(C3)C2C1=O)N1C(=O)C2C3C=CC(C3)C2C1=O (centres unmarked) | 2.41%
66 | CNC(=S)NC1CC2CCCC(C1)N2Cc1ccc(C)cc1 (centres unmarked) | -38.9%
67 | O=S(=O)(Nc1ccccn1)c1ccc(-n2cccn2)cc1 | 21.3%
68 | Cc1ccccc1C(=O)N1CCN(c2ccc(NC(=O)c3cccnc3)cc2)CC1 | -23%
69 | COc1cc2c(cc1OC)C(C(=O)N1CCOCC1)C(c1cccs1)N(C)C2=O (centres unmarked) | 4.09%

Row | SMILES | hERG current change (%, negative = inhibition) at 10uM
70 | Cc1ccc2c(c1)N(CC(=O)N1CCN(c3nc4ccccc4s3)CC1)C(=O)C(C)O2 (centres unmarked) | -54.5%
71 | O=C(NCCCN1CCCC1=O)c1cc(-c2ccc3c(c2)OCO3)nc2ccccc12 | -4.06%
72 | Cc1ccccc1C(=O)NCCN1CCOCC1.Cl | 6.78%
73 | CNC(=S)SCCOc1ccccc1 | -4.52%
74 | CCCc1ccc2oc(C(=O)N3CCC(COC)C3)c(C)c2c1 (centres unmarked) | -38.4%
75 | COC(=O)c1ccccc1NC(=O)c1cnn2cccnc12 | 13%
76 | O=C(Nc1ccc(Cl)cc1)c1cc(S(=O)(=O)N2CCOCC2)cs1 | -51.2%
77 | O=C(CN1CCN(c2ccccn2)CC1)Nc1ccc(F)c(F)c1 | -27.6%
78 | Cc1cc(OCC#N)nc(N)n1 | 3.69%
79 | COCCn1c(-c2ccccc2F)n[nH]c1=S | 21.5%
80 | c1ccc2c3c([nH]c2c1)C1(CCNCC1)NCC3 | -6.06%
81 | CCOc1cc(Br)ccc1S(=O)(=O)NCc1ccccc1 | -30.3%
82 | OC(c1ccc(Cl)cc1)C(O)c1nc2ccccc2[nH]1 (centres unmarked) | -2.47%
83 | O=C(O)C1=C[C@H](c2ccc(Br)cc2)C[C@H](OCc2ccc(CO)cc2)O1 | 15.1%
84 | CC(=O)Nc1ccc(/C=C/C(=O)c2ccc3c(c2)OCCO3)cc1 | -0.901%
85 | Cc1ccc(-c2ccc(C(=O)NCCCNC(=O)c3cnccn3)o2)cc1Cl | 25.5%
86 | CCCCCCCCCC(=O)N/N=C(\C)c1cccnc1 | 9.29%
87 | Cc1nnc(NC(=O)c2cc(-c3ccco3)nc3ccccc23)s1 | 2.18%
88 | CS(=O)(=O)N1CCC(C(=O)Nc2ccc(C(F)(F)F)cc2)CC1 | 12.4%
89 | OC(COc1cccc(OCC(O)CN2CCCC2)c1)CN1CCCC1 (centres unmarked) | -2.86%
